# Source: PubChem BioAssay (NCATS)
# Inconclusive results are not listed. Entries that show only a call come without a potency. Values without a mark were called inactive. Activity calls are given as the source filed them. Calls come from the whole dose curve; as a rule, active = well fitted curve in the direction sought with a large enough effect; inconclusive = small, poorly fitted or top-dose-only effect, or another doubt; inactive = no such curve, though single readings can be large; an effect the other way counts as inactive or inconclusive.
# Experiments:
# [1] = SW1088 Cancer Cell Toxicity qHTS against the NCATS CANVASS Library (AID 1347350); note: nearly all actives have a fitted effect of over 75% in size; note: potency is the fitted concentration of half-maximal effect; for activity change, negative = cytotoxicity: series mostly up to about 38 µM
# Outline: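 Per well, 1000 cells; exposure 72 h with compound at 11 final concentrations; readout CellTiter-Glo luminescence.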
# [2] = HEK-293 Cancer Cell Toxicity qHTS against the NCATS CANVASS Library (AID 1347355); note: nearly all actives have a fitted effect of over 65% in size; note: potency is the fitted concentration of half-maximal effect; for activity change, negative = cytotoxicity: series mostly up to about 46 µM; for outcome: series mostly up to about 46 µM
# Outline: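 Toxicity was measured as CellTiter-Glo luminescence after 72 h exposure to an 11-point compound series. Compound was added to 1000 cells/well 4 h after seeding.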
# [3] = HPAF-II 12hr Apoptosis Induction qHTS against the NCATS CANVASS Library (AID 1347358)
# Outline: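 Caspase-3/7 activation by DEVD-substrate luminescence (Caspase-Glo 3/7, 15 min, room temperature) after a 12-hour compound exposure in 11 concentrations, of HPAF-II pancreatic cells seeded at 500/well in DMEM with 10% FBS.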
# [4] = SDT Cancer Cell Toxicity qHTS against the NCATS CANVASS Library (AID 1347365); note: nearly all actives have a fitted effect of over 60% in size; note: potency is the fitted concentration of half-maximal effect;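 for activity change, negative = cytotoxicity: SDT canine glioma cells 500 per well in 1536 well plates; series mostly up to about 46 µM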
# Outline: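 Cytotoxicity taken from CellTiterGlo ATP luminescence after 72 hr at 37C, 5% CO2. Canine glioma line SDT, 500 cells/well, treated at 11 concentrations; bortezomib dose series as control.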
# [5] = KB-3-1 Cancer Cell Toxicity qHTS against the NCATS CANVASS Library (AID 1347366); note: nearly all actives have a fitted effect of over 75% in size; note: potency is the fitted concentration of half-maximal effect; for activity change, negative = cytotoxicity: series mostly up to about 46 µM
# Outline: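 CellTiter-Glo luminescence measured viability after 72 h at 37C. KB-3-1 cells were seeded at 500 per well in DMEM/10% FBS.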
# [6] = G06 Cancer Cell Toxicity qHTS against the NCATS CANVASS Library (AID 1347368); note: nearly all actives have a fitted effect of over 60% in size; note: potency is the fitted concentration of half-maximal effect; for activity change, negative = cytotoxic: series mostly up to about 46 µM
# Outline: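 Viability measured by CellTiterGlo ATP luminescence after 72 hr at 37C, 5% CO2. Canine G06 glioma cells plated at 500/well. Compounds tested as 11-point qHTS titrations.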
# [7] = qHTS for ATAD5 Antagonist screened against the NCATS CANVASS Library (AID 1347370); note: nearly all actives have a fitted effect of over 65% in size; note: potency is the fitted concentration of half-maximal effect;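 for activity change, negative = inhibition: HEK293T cells carrying an ATAD5 luciferase reporter co-treated with 10 µM 5-fluorouridine; series mostly up to about 46 µM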
# Outline: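 Compounds (11-point) co-dosed with 10 µM 5-FUrd for 16 h at 37 °C onto HEK293T-ATAD5 luciferase reporter cells. Viability measured by CellTiter-Fluor fluorescence, then ATAD5 reporter signal by luminescence.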
# [8] = target: Nuclear receptor subfamily 1 group I member 3 (Homo sapiens) (UniProt Q14994); assay: qHTS for Constitutive Androstane Receptor (CAR) Antagonist screened against the NCATS CANVASS Library (AID 1347372); note: potency is the fitted concentration of half-maximal effect;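 for activity change, negative = inhibition: cells stimulated with 50 nM CITCO agonist so inhibition reflects antagonism; series mostly up to about 46 µM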
# Nuclear receptor subfamily 1 group I member 3 (Homo sapiens), sequence (Q14994 whole entry, looked up): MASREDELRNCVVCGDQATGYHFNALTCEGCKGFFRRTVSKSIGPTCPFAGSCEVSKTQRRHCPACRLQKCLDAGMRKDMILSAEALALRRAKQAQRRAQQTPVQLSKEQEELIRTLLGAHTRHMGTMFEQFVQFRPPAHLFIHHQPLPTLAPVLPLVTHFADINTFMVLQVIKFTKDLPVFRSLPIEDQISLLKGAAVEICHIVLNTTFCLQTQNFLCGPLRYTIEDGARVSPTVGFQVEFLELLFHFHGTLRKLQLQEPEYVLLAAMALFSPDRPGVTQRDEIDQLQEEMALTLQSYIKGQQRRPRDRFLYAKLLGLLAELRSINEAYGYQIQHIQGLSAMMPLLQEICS
# Outline: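 Antagonist mode: compound added alongside 50 nM CITCO to HepG2-hCAR-CYP2B6 reporter cells, 24hr at 37C. Viability by CellTiter-Fluor fluorescence, then CAR-driven luciferase by ONE-Glo luminescence.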
# [9] = target: Nuclear receptor subfamily 1 group I member 3 (Homo sapiens) (UniProt Q14994); assay: qHTS for Constitutive Androstane Receptor (CAR) Agonist screened against the NCATS CANVASS Library (AID 1347373);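 note: every well also contained 1.5 µM PK11195 alongside the test compound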
# Outline: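 Agonist mode with 1.5uM PK11195 present: compounds for 24hr on HepG2-hCAR-CYP2B6 cells. CellTiter-Fluor fluorescence (ex 405, em 540 nm) gives viability; ONE-Glo luminescence reports CAR activation.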
# [10] = qHTS for Hypoxia signaling pathway (HIF-1) antagonists against the NCATS CANVASS Library (AID 1347374); note: nearly all actives have a fitted effect of over 60% in size; note: potency is the fitted concentration of half-maximal effect;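 for activity change, negative = inhibition: HRE-bla ME-180 cells stimulated with cobalt chloride to stabilize HIF-1alpha; series mostly up to about 38 µM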
# Outline: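 Antagonism scored as loss of CoCl2-driven (60 uM stock added) HRE beta-lactamase signal, read by CCF4 FRET at 460/530 nm. Compounds were tested in an 11-point series on ME-180 reporter cells for 17 hrs at 37C, with parallel CellTiter-Glo cytotoxicity.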
# [11] = 10-beta competent E. coli microbial cell viability qHTS against the NCATS CANVASS Library (AID 1347376); note: series mostly up to about 46 µM
# Outline: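 Read-out: BacTiter-Glo ATP luminescence, taken 20 min after reagent addition. Beforehand, 10-beta competent E. coli at 0.2 OD had been incubated overnight at 37C with compounds at 11 concentrations.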
# [12] = qHTS for H2AX Agonists against the NCATS CANVASS Library (AID 1347378); note: potency is the fitted concentration of half-maximal effect
# Outline: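 Phospho-H2AX (S139) in CHO-K1 lysates measured by HTRF, reported as 665/615 nm emission ratio after 24 hr antibody incubation at room temperature. Cells were first treated with a compound series for 3 hr at 37C (0.76% DMSO final).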
# [13] = Cytotoxicity qHTS for assessment of Hepg2 cells membrane integrity screened against the NCATS CANVASS Library (AID 1347387)
# Outline: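 Membrane damage quantified as fluorescent LDH-release signal (ex 560, em 590 nm) in HepG2 cells treated 5 hr at 37C. qHTS format, 11 concentrations spanning 0.59 nM - 46 uM final, cells plated at 2000 per well the night before.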
# [14] = qHTS for Activators of p53 Stress Response Pathway screened against the NCATS CANVASS Library (AID 1347388)
# Outline: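 Beta-lactamase reporter driven by p53 response elements in HCT-116 cells, read as the 460 nm/530 nm emission ratio after CCF4 loading, following 16 h of exposure to an 11-point series. Cell viability was measured in the same wells by CellTiter-Glo luminescence.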
# [15] = qHTS assay for small molecule disruptors of mitochondrial membrane potential screened against the NCATS CANVASS Library (AID 1347389); note: series mostly up to about 46 µM; nearly all actives have a fitted effect of over 60% in size
# Outline: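 Mitochondrial membrane potential in HepG2: 1 h compound treatment (11-point concentration series), 30 min m-MPI dye at 37C, then dual fluorescence of J-aggregates (ex 540/em 590) and monomers (ex 490/em 535); lower red/green ratio indicates depolarization.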
# [16] = Secretion counterscreen for inhibitors of the SERCaMP assay screened against the NCATS CANVASS Library (AID 1347390);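 note: light from luciferase secreted into medium read as a measure of general secretion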; note: potency is the fitted concentration of half-maximal effect; for activity change, negative = inhibition: series mostly up to about 77 µM
# Outline: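 Counterscreen for secretory-pathway interference: after 4 h attachment, SH-SY5Y-GLuc cells were exposed 20 hours to compounds (final 0.001 - 77 uM), then coelenterazine added and GLuc luminescence recorded; Brefeldin A served as control.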
# [17] = qHTS for activators of dead-cell proteases activity screened against the NCATS CANVASS Library (AID 1347392);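 note: luminescence from protease leaking out of membrane-damaged cells cleaving impermeant substrate; rising signal means more cytotoxicity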
# Outline: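 Luminescent dead-cell protease readout (AAF-aminoluciferin, 15 min, room temperature) after 5 h compound treatment of HepG2 cells (2000/well, pre-attached 18 h). Eleven concentrations.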
# [18] = qHTS for inhibitors of ER calcium dysfunction: SERCaMP assay screened against the NCATS CANVASS Library (AID 1347393); note: nearly all actives have a fitted effect of over 40% in size; note: potency is the fitted concentration of half-maximal effect;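 for activity change, negative = inhibition: series mostly up to about 77 µM; lower secreted reporter signal means inhibitor of ER calcium depletion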
# Outline: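 Thapsigargin-induced ER calcium depletion drives GLuc-SERCaMP secretion from SH-SY5Y cells; compounds given 16 h beforehand were scored by lowered coelenterazine luminescence after 4 h challenge.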
# [19] = Viability qHTS for inhibitors of the SERCaMP assay screened against the NCATS CANVASS Library (AID 1347400); note: nearly all actives have a fitted effect of over 70% in size; note: potency is the fitted concentration of half-maximal effect; for activity change, negative = cytotoxicity: series mostly up to about 92 µM
# Outline: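 CellTiter-Glo luminescence measured cytotoxicity after 48 h at 37C of compound treatment (11-point series). Cells were SH-SY5Y-GLuc SERCaMP MJH297 derivatives, seeded at 1000 per well 4 h beforehand.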
# [20] = Redox Reaction Profiling qHTS: Assay Interference Panel against the NCATS CANVASS Library (AID 1347401)
# Outline: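 Redox-cycling liability assessed as DTT-driven conversion of resazurin (5 uM, with 200 uM DTT, HEPES pH 7.3) to fluorescent resorufin. Fluorescence at 525/598 nm measured initially and after 15 min dark incubation.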
smiles,measurement,setting,value
O=C(O)[C@@]12CO[C@@]3(O)C4CCN(CC[C@H]31)[C@H]4c1c2[nH]c2ccccc12,Potency,[1],inactive
same,Potency,[2],inactive
same,Potency,[3],inactive
same,Potency,[4],inactive
same,Potency,[5],inactive
same,Potency,[6],inactive
same,Potency,[7],inactive
same,Potency,[8],inactive
same,outcome,[9],inactive
same,Potency,[10],inactive
same,outcome,[11],inactive
same,Potency,[12],inactive
same,outcome,[13],inactive
same,Potency,[14],inactive
same,Potency,[15],inactive
same,Potency,[16],inactive
same,Potency,[17],inactive
same,Potency,[18],inactive
same,Potency,[19],inactive
same,Potency,[20],inactive
CN1CC[C@]2(c3cccc4c3N[C@@H]3N(C)CC[C@]43[C@@]34CCN(C)[C@@H]3Nc3c([C@]56CCN(C)[C@H]5Nc5ccccc56)cccc34)c3ccccc3N[C@H]12,Potency,[1],18.8 µM (active)
same,Potency,[2],2.96 µM (active)
same,Potency,[4],1.32 µM (active)
same,Potency,[5],4.69 µM (active)
same,Potency,[6],2.64 µM (active)
same,Potency,[7],9.33 µM (active)
same,Potency,[8],26.3 µM (active)
same,outcome,[9],inactive
same,Potency,[12],13.7 µM (active)
same,Potency,[15],inactive
same,Potency,[18],inactive
same,Potency,[19],4.8 µM (active)
same,Potency,[20],inactive
COc1cc(/C=C2/C(=O)N(c3ccc(O)cc3C(=O)O)[C@H](c3ccc(O)c(OC)c3)C2C(=O)Nc2ccc(O)cc2C(=O)O)ccc1O (stereo partly specified),Potency,[1],inactive
same,Potency,[2],inactive
same,Potency,[3],inactive
same,Potency,[4],inactive
same,Potency,[5],inactive
same,Potency,[6],inactive
same,Potency,[7],inactive
same,Potency,[8],inactive
same,outcome,[9],inactive
same,Potency,[10],8.38 µM (active)
same,outcome,[11],inactive
same,Potency,[12],inactive
same,outcome,[13],inactive
same,Potency,[14],inactive
same,Potency,[15],inactive
same,Potency,[16],inactive
same,Potency,[17],inactive
same,Potency,[18],inactive
same,Potency,[19],inactive
COC1C(O)C(OC(N)=O)C(Oc2ccc3c(O)c(NC(=O)c4ccc(O)c(CC=C(C)C)c4)c(=O)oc3c2C)OC1(C)C (stereo unspecified),Potency,[1],inactive
same,Potency,[2],inactive
same,Potency,[3],inactive
same,Potency,[4],inactive
same,Potency,[5],inactive
same,Potency,[6],inactive
same,Potency,[7],inactive
same,Potency,[8],inactive
same,outcome,[9],inactive
same,Potency,[10],inactive
same,Potency,[12],inactive
same,outcome,[13],inactive
same,Potency,[14],inactive
same,Potency,[16],24.3 µM (active)
same,Potency,[17],inactive
same,Potency,[18],27.2 µM (active)
same,Potency,[19],inactive
same,Potency,[20],inactive
CO[C@@H]1[C@H](O)[C@@H](C)O[C@@H](OC[C@@H]2C(C)OC(=O)/C=C/[C@H](C)C(O[C@@H]3O[C@H](C)CC4(OC(=O)O[C@@H]4C)C3O)[C@@H](C)CC(C)C(=O)CC[C@H]3OC23)[C@@H]1OC (stereo partly specified),Potency,[1],inactive
same,Potency,[2],inactive
same,Potency,[3],inactive
same,Potency,[4],inactive
same,Potency,[5],inactive
same,Potency,[8],inactive
same,outcome,[9],inactive
same,Potency,[10],inactive
same,outcome,[11],inactive
same,Potency,[12],inactive
same,outcome,[13],inactive
same,Potency,[14],inactive
same,Potency,[15],inactive
same,Potency,[16],inactive
same,Potency,[17],inactive
same,Potency,[19],inactive
same,Potency,[20],inactive
COc1ccc2oc3c(OC)c(OC)c(OC)c(OC)c3c(=O)c2c1,"activity change, negative = cytotoxicity",[1],3.04% [at 7.64 µM]
same,"activity change, negative = cytotoxicity",[2],-6.97% [at 9.19 µM]
same,caspase activation,[3],5.91% [at 9.19 µM]
same,"activity change, negative = cytotoxicity",[4],-18.8% [at 9.19 µM]
same,"activity change, negative = cytotoxicity",[5],-8.69% [at 9.19 µM]
same,"activity change, negative = cytotoxic",[6],-19.7% [at 9.19 µM]
same,"activity change, negative = inhibition",[7],-20.5% [at 9.19 µM]
same,"activity change, negative = inhibition",[8],22.2% [at 9.19 µM]
same,activation,[9],7.45% [at 9.19 µM]
same,"activity change, negative = inhibition",[10],0.76% [at 7.64 µM]
same,"activity change, negative = cytotoxic",[11],-7.99% [at 9.19 µM]
same,activation,[12],-1.65% [at 15.3 µM]
same,cytotoxicity (LDH release),[13],-0.617 [at 9.19 µM]
same,activation,[14],-1.1% [at 9.19 µM]
same,"activity change, negative = inhibition",[16],-3.74% [at 15.3 µM]
same,activation (cytotoxicity),[17],-1.14% [at 9.19 µM]
same,"activity change, negative = inhibition",[18],-15.7% [at 15.3 µM]
same,"activity change, negative = cytotoxicity",[19],-11.8% [at 18.4 µM]
same,activation (redox signal),[20],-9.99% [at 11.4 µM]
